Results taken from the supplement of paper PMC10600219.
The full ranking holds about 2,800 compounds; the median of “cell viability relative to vehicle” is about 0.98, and the lowest 2% start at about 0.45. The full list was thinned out, with the lowest values kept by preference.

Tested on: NCI-H2228 alectinib-DTP
Assay: cell viability relative to vehicle (fraction of vehicle); NCI-H2228 is an ALK-positive lung cancer line and DTP means drug-tolerant persister; higher = less growth inhibition
Conditions: 100 nM; treatment time 6 days
In short: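 Values give cell viability as a fraction of vehicle-treated cells. Parental and drug-tolerant persister NCI-H2228 cells (persisters made with 1000 nM of a targeted drug for 13 days) were exposed in 384-well plates to the 3114-agent TargetMol anti-cancer compound library at 100 nM, with DMSO as vehicle. ATP was then read after 6 days by the CellTiter-Glo 3D Cell Viability Assay.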

Structure (SMILES)	cell viability
CC(C)=CCC[C@](C)(O[C@@H]1O[C@H](CO)[C@@H](O)[C@H](O)[C@H]1O)[C@H]1CC[C@]2(C)[C@@H]1[C@H](O)C[C@@H]1[C@@]3(C)CC[C@H](O)C(C)(C)[C@@H]3[C@@H](O[C@@H]3O[C@H](CO)[C@@H](O)[C@H](O)[C@H]3O[C@@H]3O[C@@H](C)[C@H](O)[C@@H](O)[C@H]3O)C[C@]12C [Ginsenoside Re]	0.852
C[C@H]1CNC(=O)c2cnn3ccc(nc23)N[C@H](C)c2cc(F)ccc2O1	0.904
NC(=O)c1nc(-c2c(F)cccc2Cl)oc1Nc1ccc(C(=O)N2CCOCC2)cc1	0.929
C=C(C)[C@@H]1CC[C@]2(C(=O)O)CC[C@]3(C)[C@H](CC[C@@H]4[C@@]5(C)CCC(=O)C(C)(C)[C@@H]5CC[C@]43C)[C@@H]12 [Betulonic acid]	1.08
O=C(Nc1ccc(C(O)(C(F)(F)F)C(F)(F)F)cc1)c1ccc(C(F)(F)F)cc1	0.963
CN(C)C(=S)NN=C(c1ccccn1)c1ccccn1	0.45
Clc1ccc(NN=C(c2ccccc2)c2ccccn2)nc1	0.74
NNC(=O)c1ccccn1 [2-Picolinyl hydrazide]	1.02
CC1=C(C(=O)Nc2ccc3[nH]ncc3c2)C(c2ccc(F)cc2)NC(=O)N1 (stereo not given)	1.09
CN1CCN(c2ccc(-c3ccncc3-c3cc(F)c(O)c(F)c3)cc2)CC1	1.11
COc1ccc(CNc2nc(N3CCC[C@H]3CO)ncc2C(=O)NCc2ncccn2)cc1Cl [Avanafil]	0.984
CCc1cnn2c(NCc3ccc[n+]([O-])c3)cc(N3CCCC[C@H]3CCO)nc12 [Dinaciclib]	0.17
COc1cc2c3cc1Oc1c(OC)c(OC)cc4c1[C@@H](Cc1ccc(O)c(c1)Oc1ccc(cc1)C[C@@H]3N(C)CC2)N(C)CC4 [Berbamine]	1.09
CC(=O)Oc1cc(C)c(OC(C)=O)c2ccccc12 [Menadiol Diacetate]	1.11
COc1ccc(/C(C#N)=C/c2ccc(N3CCC(O)CC3)s2)cc1OC	0.953
COc1cc(N2CCC(N3CCN(C)CC3)CC2)ccc1Nc1ncc(Cl)c(-c2c[nH]c3ccccc23)n1	0.893
Cc1cc(NC(=O)c2cccc(NC(=O)/C=C/CN(C)C)c2)ccc1Nc1nccc(-c2cccnc2)n1	0.841
CCOc1cc2ncc(C#N)c(Nc3ccc(F)c(Cl)c3)c2cc1NC(=O)/C=C/CN(C)C [Pelitinib]	0.507
CN(C)C/C=C/C(=O)Nc1ccc(C(=O)Nc2cccc(Nc3ncc(Cl)c(-c4c[nH]c5ccccc45)n3)c2)cc1	0.346
Cc1cc(C(=O)Nc2nc3cccc(Cl)c3n2[C@@H]2CCCCN(C(=O)/C=C/CN(C)C)C2)ccn1 [Nazartinib]	0.907
CN(C)C/C=C/C(=O)Nc1ccc(C(=O)N2CCC[C@@H](Nc3ncc(Cl)c(-c4c[nH]c5ccccc45)n3)C2)cc1	0.437
COc1ccc(C(c2c[nH]c3ccccc23)c2c[nH]c3ccccc23)cc1	1.04
CC1(C)CC[C@]2(C(=O)O)CC[C@]3(C)C(=CC[C@@H]4[C@@]5(C)C[C@@H](O)[C@H](O)C(C)(C)[C@@H]5CC[C@]43C)[C@@H]2C1 [Maslinic acid]	0.962
CC(=O)c1ccc(NC2=C(Cl)C(=O)c3ccccc3C2=O)cc1	0.908
COC(=O)c1cc(O)c(O)c(O)c1 [Methyl gallate]	1.07

Structure (SMILES)	cell viability
OC1CCC(Oc2cccc3cnc(Nc4ccc5nc[nH]c5c4)nc23)CC1 (stereo not given)	1.02
Cc1nn(C)cc1-c1nc2c(N3CCN(Cc4ccc(Cl)cc4)CC3)c(Cl)cnc2[nH]1	0.998
CCCCC/C=C\C/C=C\CCCCCCCC(=O)O [Linoleic acid]	0.87
Cc1c(C)c(NCC(=O)N(C)C2CCN(Cc3ccc(C(N)=O)cc3)CC2)c(C)c(C)c1N	0.837
CCNC(=O)c1noc(-c2cc(C(C)C)c(O)cc2O)c1-c1ccc(CN2CCOCC2)cc1 [Luminespib]	0.48
COCCN1CCN(Cc2ccc(-c3n[nH]c4c3C(=O)c3c(NC(=O)NN5CCOCC5)cccc3-4)cc2)CC1	0.3
O=C(Nc1ccc(CN2CCOCC2)cc1)c1ccc(-c2cccc(Cl)c2)o1	0.816
CONC(=O)Nc1ccc(-c2sc3c(c2CN(C)C)c(=O)n(-c2ccc(OC)nn2)c(=O)n3Cc2c(F)cccc2F)cc1 [Relugolix]	1.12
COc1ccc(S(=O)(=O)/N=C2\C=CC=C\C2=C/C=C2C=CN(O)C=C2)cc1	0.935
COC(=O)c1c2c(c3ccccc3c1O)OC(C)(C)C=C2 [Mollugin]	1.05
Cc1c(O)c(C)c2c(c1O)C(=O)C[C@@H](c1ccc(O)cc1)O2 [Farrerol]	0.874
CN1CCN(CCCNc2ncc(Cl)c(-c3cc4c(C(=O)NC5CC5)cccc4s3)n2)CC1	0.958
Cc1nc(Nc2ncc(C(=O)Nc3c(C)cccc3Cl)s2)cc(N2CCN(CCO)CC2)n1 [Dasatinib monohydrate]	0.489
Cc1nc(Nc2ncc(C(=O)Nc3c(C)cccc3Cl)s2)cc(N2CCN(CCO)CC2)n1 [Dasatinib]	0.348
Cc1cc(Nc2cc(N3CCN(C)CC3)nc(Sc3ccc(NC(=O)C4CC4)cc3)n2)n[nH]1 [Tozasertib]	0.762
Cc1nn2c([nH]c(=O)c3cccnc32)c1C#N	1.02
O=C(NOCCO)c1cc(CN2OCCCC2=O)c(F)c(F)c1Nc1ccc(I)cc1F	0.84
CC(C)n1nc(-c2ccc3oc(N)nc3c2)c2c(N)ncnc21	0.37
CC(C)n1nc(-c2cc3cc(O)ccc3[nH]2)c2c(N)ncnc21 [Torkinib]	0.733
CC(C)Oc1ccc(-c2nn([C@@H](C)c3oc4ccc(F)cc4c(=O)c3-c3cccc(F)c3)c3ncnc(N)c23)cc1F	0.937
Nc1ccc(-c2cnc(N)c(-c3ccc(Cl)cc3)c2)cn1	1.07
Oc1cc(-c2nc(-c3ccccc3)[nH]c2-c2ccncc2)ccc1Cl	1.22
CC(C)CN(CC(=O)N1CCN(CC(OCc2ccc3ccccc3c2)c2ccc(Cl)cc2Cl)CC1)CC(C)C (stereo not given)	1.12
CC(=O)O[C@@H]1C[C@H](O)[C@@]23CO[C@@H](O)[C@]1(C)[C@@H]2C[C@@H](O)[C@]1(C)[C@@H]3C(=O)[C@H](OC(C)=O)[C@@]2(C)[C@H](c3ccoc3)C[C@H]3O[C@]321 [Toosendanin]	0.408
CC(=O)O[C@H]1CC(=O)OC(C)(C)[C@@H]2CC(=O)[C@]3(C)[C@H](CC[C@@]4(C)[C@@H](c5ccoc5)OC(=O)[C@H]5O[C@]543)[C@@]12C [Nomilin]	1.15
